Results filed as inconclusive are left out. Activity calls are given as the source filed them. How the source made its calls: active means hit-call score of the fitted dose curve at least 0.9, where 1 is the maximum; inconclusive means response in the unintended direction; inactive means score below 0.9.
Experiment: CCTE_Mundy_HCI_iCellGluta_NOG_NeuronCount: CCTE's Neurite Outgrowth Assay in iCellGluta cells for Neuron Count, Mundy Lab (AID 2284340);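 further: cells fixed about 48 h after compound addition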
Method: CCTE_Mundy_HCI_iCellGluta_NOG is a multiplexed, cell-based-readout assay that uses iCell GlutaNeurons from FUJIFILM Cellular Dynamics, Inc. (FCDI), human glutamatergic enriched neurons derived from induced pluripotent stem (iPS) cells, with measurements taken at 50.33 hours after chemical dosing in a microplate: 96-well plate.CCTE_Mundy_HCI_iCellGluta_NOG_NeuronCount is one of four components of the CCTE_Mundy_HCI_iCellGluta_NOG assay. It measures cell viability related to number of neurons using High Content Imaging of fluorescently labelled markers.Data from the assay component CCTE_Mundy_HCI_iCellGluta_NOG_NeuronCount was analyzed at the endpoint CCTE_Mundy_HCI_iCellGluta_NOG_NeuronCount in the positive analysis fitting direction relative to DMSO as the negative control and baseline of activity. Using a type of viability reporter, loss-of-signal activity can be used to understand developmental effects.
Exposure starts 2 hours post-plating by adding 10 ul of the working solution to 90 ul of media in the wells for a 1/10 dilution. Forty-eight hours after chemical treatment cells are fixed by direct addition of 100 ul of warm (37C) Dulbecco's phosphate buffered saline (DPBS) fixative solution containing 8% paraformaldehyde, 8% sucrose, and 0.1% of 3 mg/ml Hoechst 33342 into each well. Primary antibodies are prepared by dilution in Immunocytochemical Staining Buffer (ISB), 10X Dulbecco's PBS, 0.1% Saponin, 5% Bovine Serum Albumin, 0.5% NaN3 (Sodium Azide) and betaIII-tubulin (rabbit anti-betaIII-tubulin, 1:800) followed by Alexa Fluor-488 secondary (1:500) to label neuronal cell bodies and neurites. A Cellomics ArrayScan VTi HCS Reader is used for automated image acquisition and analysis of neurite outgrowth.

SMILES | AC50 | outcome
CC(=O)[O-].[Tl+] | 31.3 µM (active) | 
[CH3][Hg][Cl] | 0.0806 µM (active) | 
Cn1nc(C(F)(F)F)c(CS(=O)(=O)C2=NOC(C)(C)C2)c1OC(F)F |  | inactive
CC1(C)[C@H](C=C(Cl)Cl)[C@@H]1C(=O)O[C@@H](C#N)c1cccc(Oc2ccccc2)c1 |  | inactive
CC1(C)C(C=C(Cl)c2ccc(Cl)cc2)C1C(=O)OC(C#N)c1ccc(F)c(Oc2ccccc2)c1 (configuration not stated) |  | inactive
CCOP(=O)(OCC)OC(Cl)C(Cl)(Cl)Cl (configuration not stated) |  | inactive
CC1(C)C(C=C(Cl)Cl)C1C(=O)O[C@H](C#N)c1cccc(Oc2ccccc2)c1 (some centres not stated) |  | inactive
CC1(C)[C@@H](C=C(Cl)Cl)[C@@H]1C(=O)O[C@@H](C#N)c1ccc(F)c(Oc2ccccc2)c1 |  | inactive
COP(=O)(OC)SCN1C(=O)c2ccccc2C1=O |  | inactive
C#CCN(C)[C@H](C)Cc1ccccc1 |  | inactive
[Cd+2].[Cl-].[Cl-] | 15 µM (active) | 
CCOP(=O)(OCC)SCSC(C)(C)C |  | inactive
CCOP(=S)(OCC)SCS(=O)C(C)(C)C (configuration not stated) |  | inactive
CCOP(=O)(Oc1cnc(C(C)(C)C)nc1)OC(C)C (configuration not stated) |  | inactive
CC1(C)[C@H](C=C(Cl)Cl)[C@H]1C(=O)OCc1c(F)c(F)cc(F)c1F | 21.7 µM (active) | 
CCOP(=O)(OCC)SCSCC |  | inactive
CNC(=N[N+](=O)[O-])NCC1CCOC1 (configuration not stated) |  | inactive

Source: PubChem BioAssay (EPA / NIEHS)
